The values below come from ChEMBL document CHEMBL1961873, “Compounds: GSK PKIS; Assays: Nanosyn kinase panel” (2012).

The target of experiment [1] is Sphingosine kinase 1 (Homo sapiens) (UniProt Q9NYA1). As to conditions: at 1 µM.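 Also: mean SPHK1 inhibition value reported from the GSK PKIS kinase panel screen.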
Experiment [2] addresses T1, Sphingosine kinase 2 (Homo sapiens) (UniProt Q9NRA0).
T1 sequence (whole entry): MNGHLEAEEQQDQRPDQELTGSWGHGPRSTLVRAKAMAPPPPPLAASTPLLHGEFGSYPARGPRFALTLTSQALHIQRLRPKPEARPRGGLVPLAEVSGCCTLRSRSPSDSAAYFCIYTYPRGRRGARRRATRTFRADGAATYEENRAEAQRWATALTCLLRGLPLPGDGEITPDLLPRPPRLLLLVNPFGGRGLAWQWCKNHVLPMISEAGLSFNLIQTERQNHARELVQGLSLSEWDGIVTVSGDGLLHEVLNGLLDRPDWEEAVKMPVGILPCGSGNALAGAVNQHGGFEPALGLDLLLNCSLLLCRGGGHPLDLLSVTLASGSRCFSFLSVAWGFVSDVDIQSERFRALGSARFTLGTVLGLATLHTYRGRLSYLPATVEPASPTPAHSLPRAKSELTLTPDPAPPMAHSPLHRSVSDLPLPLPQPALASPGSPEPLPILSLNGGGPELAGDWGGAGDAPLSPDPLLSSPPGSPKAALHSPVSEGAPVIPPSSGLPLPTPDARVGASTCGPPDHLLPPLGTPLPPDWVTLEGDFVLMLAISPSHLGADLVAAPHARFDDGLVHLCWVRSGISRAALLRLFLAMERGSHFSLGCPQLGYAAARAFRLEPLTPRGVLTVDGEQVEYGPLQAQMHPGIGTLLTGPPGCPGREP
Particulars: at 0.1 µM.

In experiment [3] the target is T1, Sphingosine kinase 2 (Homo sapiens). Particulars: at 1 µM.
The target in experiment [4] is Casein kinase II subunit alpha (Homo sapiens) (UniProt P68400). As to conditions: at 0.1 µM.
Experiment [5] shares this target. Particulars: at 1 µM.
Experiment [6] deals with T2, Inhibitor of nuclear factor kappa-B kinase subunit alpha (Homo sapiens) (UniProt O15111).
T2 sequence (whole entry): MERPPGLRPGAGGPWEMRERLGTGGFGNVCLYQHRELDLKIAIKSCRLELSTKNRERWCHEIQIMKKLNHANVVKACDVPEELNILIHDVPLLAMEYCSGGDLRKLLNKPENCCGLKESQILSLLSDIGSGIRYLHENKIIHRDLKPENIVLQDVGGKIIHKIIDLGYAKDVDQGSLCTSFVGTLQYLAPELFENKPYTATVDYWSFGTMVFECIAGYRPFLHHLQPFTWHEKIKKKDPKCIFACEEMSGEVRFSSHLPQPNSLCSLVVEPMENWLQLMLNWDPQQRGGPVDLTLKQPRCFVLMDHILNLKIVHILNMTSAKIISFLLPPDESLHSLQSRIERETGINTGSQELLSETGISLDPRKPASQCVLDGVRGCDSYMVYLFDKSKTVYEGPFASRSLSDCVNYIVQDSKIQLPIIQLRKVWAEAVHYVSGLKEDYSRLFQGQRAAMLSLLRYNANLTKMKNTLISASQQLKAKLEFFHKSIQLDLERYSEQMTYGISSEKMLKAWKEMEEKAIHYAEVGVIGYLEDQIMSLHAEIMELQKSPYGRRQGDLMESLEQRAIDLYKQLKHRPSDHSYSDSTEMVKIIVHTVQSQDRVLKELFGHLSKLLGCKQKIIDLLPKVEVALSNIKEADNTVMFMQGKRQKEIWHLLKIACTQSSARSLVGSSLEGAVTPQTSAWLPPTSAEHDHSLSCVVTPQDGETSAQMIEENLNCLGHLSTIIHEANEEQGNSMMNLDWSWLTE
Particulars: at 0.1 µM.

The target of experiment [7] is T2, Inhibitor of nuclear factor kappa-B kinase subunit alpha (Homo sapiens). As to conditions: at 1 µM.
Experiment [8] concerns the target T3, Inhibitor of nuclear factor kappa-B kinase subunit beta (Homo sapiens) (UniProt O14920).
T3 sequence (whole entry): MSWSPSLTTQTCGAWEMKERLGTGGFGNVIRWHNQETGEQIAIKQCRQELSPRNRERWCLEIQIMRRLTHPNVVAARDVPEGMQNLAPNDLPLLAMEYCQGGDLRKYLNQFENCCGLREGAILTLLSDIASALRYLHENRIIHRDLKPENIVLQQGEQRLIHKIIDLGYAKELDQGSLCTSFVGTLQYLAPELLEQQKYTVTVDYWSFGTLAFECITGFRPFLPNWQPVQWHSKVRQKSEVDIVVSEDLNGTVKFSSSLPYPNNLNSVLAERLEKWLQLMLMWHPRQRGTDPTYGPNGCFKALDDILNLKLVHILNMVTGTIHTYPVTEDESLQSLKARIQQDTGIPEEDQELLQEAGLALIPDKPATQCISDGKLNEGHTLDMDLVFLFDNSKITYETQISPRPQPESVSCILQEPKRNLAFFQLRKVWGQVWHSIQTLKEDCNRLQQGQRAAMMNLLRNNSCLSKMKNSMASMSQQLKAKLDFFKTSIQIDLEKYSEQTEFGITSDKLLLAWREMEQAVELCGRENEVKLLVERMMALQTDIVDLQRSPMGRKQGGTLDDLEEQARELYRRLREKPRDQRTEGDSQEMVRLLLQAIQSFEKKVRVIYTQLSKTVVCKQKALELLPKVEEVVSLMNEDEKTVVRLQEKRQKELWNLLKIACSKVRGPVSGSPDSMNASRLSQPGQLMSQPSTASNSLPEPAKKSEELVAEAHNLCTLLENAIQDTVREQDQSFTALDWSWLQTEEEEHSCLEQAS
As to conditions: at 0.1 µM.

Experiment [9] has as its target T3, Inhibitor of nuclear factor kappa-B kinase subunit beta (Homo sapiens). Particulars: at 1 µM.
The target in experiment [10] is T4, Inhibitor of nuclear factor kappa-B kinase subunit epsilon (Homo sapiens) (UniProt Q14164).
T4 sequence (whole entry): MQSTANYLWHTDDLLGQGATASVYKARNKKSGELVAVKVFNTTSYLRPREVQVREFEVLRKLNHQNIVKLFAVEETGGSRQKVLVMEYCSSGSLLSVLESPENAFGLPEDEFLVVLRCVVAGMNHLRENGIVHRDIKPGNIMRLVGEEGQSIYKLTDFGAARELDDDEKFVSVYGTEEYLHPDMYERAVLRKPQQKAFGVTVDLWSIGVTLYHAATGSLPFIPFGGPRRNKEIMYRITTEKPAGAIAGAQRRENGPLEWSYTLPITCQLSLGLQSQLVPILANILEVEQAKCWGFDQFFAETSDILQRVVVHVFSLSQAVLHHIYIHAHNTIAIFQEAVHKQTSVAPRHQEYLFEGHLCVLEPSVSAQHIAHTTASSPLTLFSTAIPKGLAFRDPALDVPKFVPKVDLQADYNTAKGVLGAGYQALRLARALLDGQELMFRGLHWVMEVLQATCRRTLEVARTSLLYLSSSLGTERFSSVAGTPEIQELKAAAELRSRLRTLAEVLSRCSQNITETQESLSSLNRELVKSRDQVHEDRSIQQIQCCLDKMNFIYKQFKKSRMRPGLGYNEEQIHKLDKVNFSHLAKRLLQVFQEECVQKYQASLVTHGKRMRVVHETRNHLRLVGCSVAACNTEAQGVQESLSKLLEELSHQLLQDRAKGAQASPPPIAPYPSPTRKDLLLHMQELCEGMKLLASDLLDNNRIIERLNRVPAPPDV
Particulars: at 0.1 µM.

For experiment [11], the target named is T4, Inhibitor of nuclear factor kappa-B kinase subunit epsilon (Homo sapiens). Particulars: at 1 µM.
Experiment [12] addresses T5, Serine/threonine-protein kinase Nek1 (Homo sapiens) (UniProt Q96PY6).
T5 sequence (whole entry): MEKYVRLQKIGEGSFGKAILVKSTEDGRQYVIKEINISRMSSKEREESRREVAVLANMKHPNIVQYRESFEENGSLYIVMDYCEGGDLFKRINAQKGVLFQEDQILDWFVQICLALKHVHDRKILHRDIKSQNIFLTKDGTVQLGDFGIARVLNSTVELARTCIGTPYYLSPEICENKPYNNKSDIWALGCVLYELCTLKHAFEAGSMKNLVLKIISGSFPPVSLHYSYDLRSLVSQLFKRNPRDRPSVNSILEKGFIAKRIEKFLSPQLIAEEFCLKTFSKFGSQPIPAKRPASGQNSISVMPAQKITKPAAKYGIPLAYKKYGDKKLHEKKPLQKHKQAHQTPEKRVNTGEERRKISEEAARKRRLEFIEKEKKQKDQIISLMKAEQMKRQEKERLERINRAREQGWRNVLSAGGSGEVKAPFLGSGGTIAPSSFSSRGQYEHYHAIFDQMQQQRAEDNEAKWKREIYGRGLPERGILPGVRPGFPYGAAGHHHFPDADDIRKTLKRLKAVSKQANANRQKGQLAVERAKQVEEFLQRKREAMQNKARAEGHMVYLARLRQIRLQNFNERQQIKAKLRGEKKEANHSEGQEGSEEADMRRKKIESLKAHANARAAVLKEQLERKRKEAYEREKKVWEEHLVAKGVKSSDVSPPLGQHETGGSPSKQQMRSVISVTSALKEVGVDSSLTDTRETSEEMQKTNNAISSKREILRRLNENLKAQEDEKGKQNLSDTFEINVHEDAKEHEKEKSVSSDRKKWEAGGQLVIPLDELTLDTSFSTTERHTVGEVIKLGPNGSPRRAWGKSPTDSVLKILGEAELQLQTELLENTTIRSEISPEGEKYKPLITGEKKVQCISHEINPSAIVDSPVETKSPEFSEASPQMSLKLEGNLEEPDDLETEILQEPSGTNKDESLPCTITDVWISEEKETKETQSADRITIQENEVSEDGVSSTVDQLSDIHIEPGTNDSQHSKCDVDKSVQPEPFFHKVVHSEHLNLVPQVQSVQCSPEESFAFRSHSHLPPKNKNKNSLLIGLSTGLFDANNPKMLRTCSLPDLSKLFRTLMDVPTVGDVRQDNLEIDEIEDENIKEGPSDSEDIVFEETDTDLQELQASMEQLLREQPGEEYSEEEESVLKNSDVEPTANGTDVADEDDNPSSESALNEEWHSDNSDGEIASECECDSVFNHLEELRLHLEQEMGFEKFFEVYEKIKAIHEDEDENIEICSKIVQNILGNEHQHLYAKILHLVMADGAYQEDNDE
Particulars: at 0.1 µM.

Experiment [13] concerns the target T5, Serine/threonine-protein kinase Nek1 (Homo sapiens). Particulars: at 1 µM.
The target of experiment [14] is T6, Serine/threonine-protein kinase Nek2 (Homo sapiens) (UniProt P51955).
T6 sequence (whole entry): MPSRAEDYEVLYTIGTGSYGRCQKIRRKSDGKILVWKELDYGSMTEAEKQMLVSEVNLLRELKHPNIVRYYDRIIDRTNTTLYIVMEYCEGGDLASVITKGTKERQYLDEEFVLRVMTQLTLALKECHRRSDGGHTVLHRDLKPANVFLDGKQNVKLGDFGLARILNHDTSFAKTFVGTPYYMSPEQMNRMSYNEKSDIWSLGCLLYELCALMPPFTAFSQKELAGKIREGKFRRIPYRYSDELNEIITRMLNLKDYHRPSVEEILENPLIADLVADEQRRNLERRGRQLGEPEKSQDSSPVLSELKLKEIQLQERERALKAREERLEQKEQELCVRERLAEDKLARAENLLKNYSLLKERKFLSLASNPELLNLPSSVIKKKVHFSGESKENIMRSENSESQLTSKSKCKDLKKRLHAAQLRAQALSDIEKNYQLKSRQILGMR
Particulars: at 0.1 µM.

The target in experiment [15] is T6, Serine/threonine-protein kinase Nek2 (Homo sapiens). As to conditions: at 1 µM.
The target in experiment [16] is Serine/threonine-protein kinase Nek6 (Homo sapiens) (UniProt Q9HC98). As to conditions: at 0.1 µM.
The target is the same in experiment [17]. As to conditions: at 1 µM.
In experiment [18] the target is Serine/threonine-protein kinase Nek7 (Homo sapiens) (UniProt Q8TDX7). Particulars: at 0.1 µM.
Experiment [19] has the same target. Particulars: at 1 µM.
In experiment [20] the target is T7, Serine/threonine-protein kinase Nek9 (Homo sapiens) (UniProt Q8TD19).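 Also: reported value is the mean percent inhibition of NEK9.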
T7 sequence (whole entry): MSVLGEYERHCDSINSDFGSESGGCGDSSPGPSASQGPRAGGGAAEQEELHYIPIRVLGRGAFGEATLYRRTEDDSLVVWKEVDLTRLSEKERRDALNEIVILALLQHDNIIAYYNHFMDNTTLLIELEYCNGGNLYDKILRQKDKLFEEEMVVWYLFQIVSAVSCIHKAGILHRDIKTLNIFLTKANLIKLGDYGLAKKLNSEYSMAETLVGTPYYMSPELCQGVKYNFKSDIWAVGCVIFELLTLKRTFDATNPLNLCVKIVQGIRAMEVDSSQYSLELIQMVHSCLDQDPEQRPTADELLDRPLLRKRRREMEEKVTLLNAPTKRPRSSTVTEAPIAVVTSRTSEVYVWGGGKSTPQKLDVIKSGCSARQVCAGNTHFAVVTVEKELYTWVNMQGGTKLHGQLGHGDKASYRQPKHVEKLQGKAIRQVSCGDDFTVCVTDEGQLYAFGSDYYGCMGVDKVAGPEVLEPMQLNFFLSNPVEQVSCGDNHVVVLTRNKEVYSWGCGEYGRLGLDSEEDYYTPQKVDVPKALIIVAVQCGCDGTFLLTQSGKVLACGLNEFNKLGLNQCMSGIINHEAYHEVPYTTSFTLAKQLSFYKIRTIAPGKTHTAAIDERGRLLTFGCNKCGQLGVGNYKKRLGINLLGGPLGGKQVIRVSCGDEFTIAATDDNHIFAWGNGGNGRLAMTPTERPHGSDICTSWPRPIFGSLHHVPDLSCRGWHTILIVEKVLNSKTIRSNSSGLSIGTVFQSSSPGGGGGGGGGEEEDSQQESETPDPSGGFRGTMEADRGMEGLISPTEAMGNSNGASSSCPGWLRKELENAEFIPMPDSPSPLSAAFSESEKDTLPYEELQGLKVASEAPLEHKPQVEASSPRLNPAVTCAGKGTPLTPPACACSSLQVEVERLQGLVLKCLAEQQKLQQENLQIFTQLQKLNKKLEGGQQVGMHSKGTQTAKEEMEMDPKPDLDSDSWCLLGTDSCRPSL
As to conditions: at 0.1 µM.

Chain of Serine/threonine-protein kinase Nek6 (Homo sapiens) (Q9HC98 whole entry): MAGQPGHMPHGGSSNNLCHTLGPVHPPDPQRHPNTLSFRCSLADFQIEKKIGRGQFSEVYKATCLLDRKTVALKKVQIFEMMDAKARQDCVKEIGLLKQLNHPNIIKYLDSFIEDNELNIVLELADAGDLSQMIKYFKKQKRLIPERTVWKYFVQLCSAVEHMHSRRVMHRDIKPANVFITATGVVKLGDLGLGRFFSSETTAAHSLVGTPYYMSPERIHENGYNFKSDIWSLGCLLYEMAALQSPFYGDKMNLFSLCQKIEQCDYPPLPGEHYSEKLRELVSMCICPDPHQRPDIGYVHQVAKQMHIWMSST
Chain of Serine/threonine-protein kinase Nek7 (Homo sapiens) (Q8TDX7 whole entry, looked up): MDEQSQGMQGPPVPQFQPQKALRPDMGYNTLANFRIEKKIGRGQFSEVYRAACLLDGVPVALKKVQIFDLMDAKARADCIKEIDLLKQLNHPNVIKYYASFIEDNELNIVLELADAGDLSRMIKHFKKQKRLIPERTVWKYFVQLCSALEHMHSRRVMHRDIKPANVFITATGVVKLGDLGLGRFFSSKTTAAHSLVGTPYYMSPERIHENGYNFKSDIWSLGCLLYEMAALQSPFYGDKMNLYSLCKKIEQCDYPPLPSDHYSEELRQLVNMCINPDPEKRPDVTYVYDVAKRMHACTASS
Chain of Casein kinase II subunit alpha (Homo sapiens) (P68400 whole entry, looked up): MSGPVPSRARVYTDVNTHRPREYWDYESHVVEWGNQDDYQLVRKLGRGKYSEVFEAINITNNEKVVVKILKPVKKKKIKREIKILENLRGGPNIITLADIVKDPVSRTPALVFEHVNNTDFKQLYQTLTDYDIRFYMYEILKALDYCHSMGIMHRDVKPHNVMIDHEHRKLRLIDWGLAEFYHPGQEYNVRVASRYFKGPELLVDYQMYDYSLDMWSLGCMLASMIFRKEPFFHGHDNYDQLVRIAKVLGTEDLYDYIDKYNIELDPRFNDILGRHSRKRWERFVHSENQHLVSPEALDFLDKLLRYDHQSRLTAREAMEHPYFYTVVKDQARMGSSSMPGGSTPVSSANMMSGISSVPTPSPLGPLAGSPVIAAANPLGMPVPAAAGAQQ
Chain of Sphingosine kinase 1 (Homo sapiens) (Q9NYA1 whole entry): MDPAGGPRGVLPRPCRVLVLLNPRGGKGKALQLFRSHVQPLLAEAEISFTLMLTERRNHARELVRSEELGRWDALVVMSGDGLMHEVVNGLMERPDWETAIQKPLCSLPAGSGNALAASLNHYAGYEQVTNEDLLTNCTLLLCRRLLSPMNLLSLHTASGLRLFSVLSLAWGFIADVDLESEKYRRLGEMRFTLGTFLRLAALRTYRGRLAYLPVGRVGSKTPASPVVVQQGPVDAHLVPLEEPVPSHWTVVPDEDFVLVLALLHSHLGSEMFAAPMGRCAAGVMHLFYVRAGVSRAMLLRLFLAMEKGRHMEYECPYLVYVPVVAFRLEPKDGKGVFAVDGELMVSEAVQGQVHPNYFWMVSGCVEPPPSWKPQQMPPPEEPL

Turning to `COc1ccc2[nH]c3c4[nH]c5ccc(OC)cc5c4c4c(c3c2c1)C(=O)NC4=O`, the inhibition in [1] was -1.68%; in experiment [2], -2.46%; in experiment [3] it was -0.32%; in experiment [4], 6.4%; in experiment [5] it was 15.9%; in experiment [6], 5.28%. Moreover, the inhibition in experiment [7] stood at 6.84%; in [8], 3.54%; in experiment [9], 4.71%; in [10] it was 13.5%; in [11] it was 36.3%; in experiment [12] it was 0.76%. Besides, the inhibition is 1.99% in experiment [13]; 4.36% in [14]; 5.74% in experiment [15]; 5.36% in [16]; 5.14% in experiment [17]; 3.71% in experiment [18]. The inhibition was found to be 5.28% in [19] and 2.96% in experiment [20].
